Screening results as filed in PubChem.
An excerpt weighted towards active compounds, which were near 6.8% of everything screened.
A340 absorber – absorbance at 340 nm. compound absorbance at 340 nm, fold over control. fold change at 10 µM. 65,000 tested, under 10 active. AID 708;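 active = at 10 µM dose, initial 340 nm absorbance at least 2 fold that of control wells; inactive = change under 2 fold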;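 note: initial absorbance extrapolated from kinetic A340 decline of NADH oxidation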
MK inhibit – inhibitors of Streptococcus pneumoniae mevalonate kinase; purified MK, PK/LDH-coupled NADH absorbance 340 nm; inhibition, % at 10 µM; 0.48% of 65,000 active;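 active = ranked among the strongest by inhibition in the single 10 µM screen, a fixed top-ranked set picked for dose follow-up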
NADH enzymes – inhibitors of enzymes used to reach an NAD/NADH endpoint; IC50, µM (top dose mostly 10 µM); 0.02% of 65,000 active; coupled PK/LDH NADH assays, four targets; AID 774;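 active = single-dose screening hits from any of four coupled enzyme assays that gave an IC50 when retested across doses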;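 note: the DPM-DC format reads NADH fluorescence rather than 340 nm absorbance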
DPM-DC inhibit – S. pneumoniae DPM-DC inhibition | purified DPM-DC, PK/LDH coupled NADH fluorescence | calls only at 10 µM | 0.49% of 65,000 active;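 active = the 320 compounds with the highest percent inhibition in the single-dose primary screen, excluding strongly autofluorescent ones, cut at about 32% in these data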;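 note: kinetic rate of NADH fluorescence loss reporting ADP formed by the decarboxylase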
Autofluor 339 – intrinsic fluorescence of library compounds, ex339/em460 – biochemical, MLSMR library, data from DPM-DC assay, artefact control, profiling panel | fluorescence fold increase at 10 µM | 5.5% of 65,000 active | compound autofluorescence, ex339/em460 nm, NADH buffer; active compounds read high; 1 = no-compound wells, NADH background | AID 709;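 active = at 10 µM, mean starting fluorescence two-fold or more over control wells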;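 note: signal is the first read of a kinetic run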
PMK inhibit – S. pneumoniae PMK inhibition; purified PMK, PK/LDH-coupled NADH absorbance 340 nm; inhibition, % at 10 µM; 0.49% of 65,000 active;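 active = top-ranked compounds by inhibition in the single 10 µM screen, taking a fixed number of the strongest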
A number is an active result; i = inactive; nt = no result shown; + = active, no number; [ ] = another dose, or the depositor's remark.

SMILES | A340 absorber | MK inhibit | NADH enzymes | DPM-DC inhibit | Autofluor 339 | PMK inhibit
O=C(c1ccc(CS(=O)(=O)Cc2ccc(Cl)cc2)o1)N1CCCC1 | i | i | i | i | i | 26
Cc1cc2n(n1)C(c1ccccc1)Nc1ccccc1-2 (stereo not given) | i | i | i | i | 2 | i
Cc1ccc2c(c1)-c1cc(C)nn1C(c1ccc3c(c1)OCO3)N2 (stereo not given) | i | i | i | i | i | i
CC(=O)Nc1nc2n(n1)C(c1ccc(Cl)cc1)C=C(C)N2 (stereo not given) | i | i | i | nt | 4.93 | i
Cc1nc2sc(C(c3ccco3)N3CCc4ccccc4C3)c(O)n2n1 (stereo not given) | i | i | i | i | i | i
Cc1cccn2c(=O)c3cc(C(=O)NCc4cccnc4)c(=N)n(C(C)C)c3nc12 | i | i | i | nt | 3.7 | i
O=C(NC1CCCCC1)C(c1ccco1)N(Cc1ccco1)C(=O)c1ccco1 (stereo not given) | i | i | i | i | i | i
COc1ccc(-c2nnc(NC(=O)c3ccc(S(=O)(=O)N4CCc5ccccc5C4)cc3)o2)cc1 | i | i | i | i | 3.1 | i
Cc1cccn2c(=O)c3cc(C(=O)NCc4ccco4)c(=N)n(CCc4ccccc4)c3nc12 | i | i | i | nt | 3.78 | i
CCCCn1c(SCC(=O)Nc2ccc(OC)cc2)nc2ccc(N3CCOCC3)cc2c1=O | i | i | i | i | 2.4 | i
Cc1nc(-c2ccccc2)cc(=O)[nH]1 | i | i | i | i | i | i
CC1(C)CC(=O)C(C(C2=C(O)CC(C)(C)CC2=O)c2cccc(O)c2)C(=O)C1 (stereo not given) | i | i | i | i | i | 29
CC(=O)Nc1nc2n(n1)C(c1ccc(F)cc1)C=C(c1ccccc1)N2 (stereo not given) | i | i | i | nt | 3.36 | i
CCCCCn1c2nc3ccccc3nc2c2c(=O)n(CC3CCCO3)c(C)nc21 (stereo not given) | i | i | i | nt | 4 | i
Cc1ccc(-c2[nH]n3c(=O)c4c(nc3c2C)CCCC4)cc1 | i | i | i | i | 2.39 | i
CSc1c(C#N)c(N)c(C#N)c2c1COC(C)(C)C2 | i | i | i | nt | 2.07 | i
CCN(CC)c1ccc(C2C(C(=O)OCCOC)=C(C)NC3=C2C(=O)CCC3)cc1 (stereo not given) | i | i | i | i | i | i
COc1cc(CN2CCC(C(=O)N3CCN(c4ccccc4F)CC3)CC2)cc(OC)c1OC | i | i | i | i | i | i
O=C(C1CCCN(S(=O)(=O)c2cccs2)C1)N1CCN(C2CCCCC2)CC1 (stereo not given) | i | i | i | i | i | i
N#Cc1c(-c2ccco2)c2c([nH]c1=S)CCCC2 | i | i | i | i | i | i
CCOc1ccc(C(=O)Nc2ccc(NC(=O)c3ccco3)c(Cl)c2)cc1Br | i | i | i | i | 2.95 | i
N#Cc1c(N2CCN(C(=O)c3ccco3)CC2)nc(-c2ccccc2)c2c1CCCC2 | i | i | i | nt | 2.2 | i
O=c1nc(-c2ccccc2)n(-c2ccccc2)c2ncccc12 | i | i | i | i | i | i
CCOC(=O)C(C)Sc1nc(-c2ccco2)cc(C(F)(F)F)c1C#N (stereo not given) | i | i | i | i | 2.8 | i
CSc1nnc(-c2cc3ccccc3cc2O)n1C | i | i | i | nt | 2.3 | i
SMILES | A340 absorber | MK inhibit | NADH enzymes | DPM-DC inhibit | Autofluor 339 | PMK inhibit
Cc1cccc(NC(=O)c2cc(N3CCOCC3)nc3ccccc23)c1 | i | i | i | i | i | i
COc1ccc(-c2nc(-c3cccs3)c(-c3cccs3)[nH]2)cc1O | i | i | i | i | 3 | i
CC1(C)CC(=O)c2cc(OCC(=O)N3CCN(c4ccccc4F)CC3)ccc2O1 | i | i | i | +[may fluoresce] | 2.6 | 26
Nc1c(C(=O)NCCN2CCOCC2)c2nc3ccccc3nc2n1CCc1ccccc1F | i | i | i | nt | 3.9 | i
COc1ccccc1-n1c(N)c(C(=O)NCC2CCCO2)c2nc3ccccc3nc21 (stereo not given) | i | i | i | nt | 2.4 | i
O=C(N1CCOCC1)N1CCC(NC(=O)C23CC4CC(CC(C4)C2)C3)CC1 | i | i | i | i | i | i
Nn1c(Nc2ccccc2)nc2ccccc2c1=O | i | i | i | i | i | i
Cc1ccc(-n2nc3c(c2NC(=O)c2ccccc2Br)CS(=O)C3)cc1 (stereo not given) | i | i | i | i | i | i
N#Cc1nc(-c2ccccc2Cl)oc1N1CCCCC1 | i | i | i | i | i | i
O=C(C1CCC1)N1CCN(Cc2ccccc2)CC1 | i | i | i | i | i | i
CCN(CC)c1ccc(NC(=O)C2CCCN(S(=O)(=O)c3cnc[nH]3)C2)c(C)c1 (stereo not given) | i | i | i | i | i | i
Cc1ccc(C(C)NC(=O)c2ccco2)cc1C (stereo not given) | i | i | i | i | i | i
C=C1CSc2nc(=O)c3c4c(sc3n21)CCC4 | i | i | i | i | i | i
O=C1NC(=O)c2cc(NC(=O)C3CCCCC3)ccc21 | i | i | i | nt | 3.6 | i
O=C1c2ccccc2NC(c2cccc(F)c2)N1Cc1ccco1 (stereo not given) | i | i | i | nt | 3 | i
CN(C)C(=O)Nc1cnc2ccccc2c1 | i | i | i | + | i | i
CCOC(=O)C1CCN(S(=O)(=O)c2c(C)n[nH]c2C)CC1 | i | i | i | i | i | i
Cc1oc2c(CN3CCCC3)c(O)ccc2c(=O)c1Oc1ccccc1Br | i | i | i | nt | 3.9 | i
COc1ccc(-c2nnc3ccc(SCC(=O)N4CCN(c5ccccc5)CC4)nn23)cc1OC | i | i | i | i | i | i
Cc1oc2cc(O)ccc2c(=O)c1-c1cnn(-c2ccccc2)c1 | i | i | i | nt | 2.51 | i
O=C(NCCCN1CCOCC1)c1cc(-c2cccs2)on1 | i | i | i | i | i | i
CCn1c(SCC(=O)Nc2ccc(NC(=O)c3ccco3)c(OC)c2)nc2ccccc2c1=O | i | i | i | nt | 5.2 | i
O=c1oc(-c2cccs2)nc2c1cnn2-c1ccccc1 | i | i | i | nt | 2.2 | i
CCOC(=O)COc1ccc2c(c1)C(=O)CC(C)(C)O2 | i | i | i | nt | 4.8 | i
Cc1cc(C)c2c(n1)nn1c(N3CCN(Cc4ccccc4)CC3)cc(C)nc21 | i | i | i | nt | 3.9 | i
Cc1ccc(-c2cc(C(F)(F)F)n3ncc(C(=O)NCc4ccco4)c3n2)cc1 | i | i | i | + | i | i
c1ccc2c(-c3nc4ncccc4o3)cccc2c1 | i | i | i | nt | 3.8 | i
CC1Cc2ccccc2C(=O)N1 (stereo not given) | i | i | i | i | i | i
CC(=O)c1cccc(NC(=O)NC(C)c2ccncc2)c1 (stereo not given) | i | i | i | i | i | i
Cc1nn(Cc2ccccc2Cl)c(C)c1C(=O)N1CCN(c2ccccc2)CC1 | i | i | i | i | i | i
